Screening data (PubChem BioAssay)
Shiga inhibitor – blocks Shiga toxin action in Vero cells. Vero cells, Shiga toxin protein synthesis inhibition reporter. inhibition, % at 38.7 µM. 290,000 tested, 9.2% active. AID 2315; in the data active = inhibition mostly above about 28%, no sharp cut-off; inactive = mostly below about 43%; note: 0% is about no effect
Cycloheximide cs – counter-screen hit for Shiga toxin inhibitors, cycloheximide; cell reporter, cycloheximide protein synthesis inhibition counterscreen; max response, %; 300,000 tested, 12% active; in the data active = max response mostly above about 13%, no sharp cut-off; inactive = mostly below about 14%; note: read at 38.3 µM for the half of the compounds with a filed dose; 0% is about no effect
VACV mCherry inh – inhibitors of vaccinia virus infection (mCherry reporter signal); Vaccinia virus mCherry reporter infection, fluorescence; Potency, µM (top dose mostly 36.5 µM), inactives show top-dose activity change, negative = inhibition, hits mostly inhibitors; 310,000 tested, 0.63% active; AID 720579; calls by dose curve; tested in A549 cells; note: potency is the fitted concentration of half-maximal effect; % is set by controls: 0 for no effect and ±100 for the full control effect; nearly all actives have a fitted effect of over 35% in size
LASV entry inh – blocks Lassa virus binding to or entry into cells; Lassa virus pseudotype entry inhibition, cell reporter; Potency, µM (highest dose often 37.9 µM), without a hit: at the highest dose activity change, negative = inhibition, hits mostly inhibitors; 300,000 tested, 1.2% active; calls by dose curve; tested in HEK293 cells; note: potency is the fitted concentration of half-maximal effect; % is set by controls: 0 for no effect and ±100 for the full control effect; nearly all actives have a fitted effect of over 50% in size
VACV Venus inh – vaccinia inhibition (Venus reporter) | Vaccinia virus Venus reporter expression, fluorescence | Potency, µM (titrated, usually from 36.5 µM), for the others: top-dose activity change, negative = inhibition, hits mostly inhibitors | 330,000 tested, 0.46% active | AID 720580; calls by dose curve; tested in A549 cells; note: potency is the fitted concentration of half-maximal effect; % is set by controls: 0 for no effect and ±100 for the full control effect; nearly all actives have a fitted effect of over 30% in size
Marburg entry inh – inhibitors of Marburg virus binding or cell entry; Marburg virus pseudotyped entry inhibition, cell reporter; Potency, µM (doses to about 37.8 µM), inactives show at the highest dose activity change, negative = inhibition, usual class: inhibitors; 300,000 tested, 1.8% active; calls by dose curve; tested in HEK293 cells; note: potency is the fitted concentration of half-maximal effect; % is set by controls: 0 for no effect and ±100 for the full control effect
The depositor's hits bear a star; i = inactive; u = inconclusive; x = no result given; ! = not confirmed by another sample; [ ] = remark or other dose. Many of the other results were omitted from the sample, so hits are more common in it than they were.

SMILES	Shiga inhibitor	Cycloheximide cs	VACV mCherry inh	LASV entry inh	VACV Venus inh	Marburg entry inh
Cc1cccc(-n2cc(CN3CCCN(C=O)CC3)c(-c3cccc(F)c3)n2)c1	52.3*	23.9*	-2.5%	12.1%	-11.4%	u
COc1ccccc1/C=C(\C)C(=O)c1c(C)cc(C)[nH]c1=O	-6.7	-6.4	x	x	x	x
C=CCN(CC=C)C(=S)Nc1ccc2nsnc2c1	59.6*	26.0*	u	x	-3.9%	x
O=[N+]([O-])c1cccnc1N1CCCCC1	-6.4	-1.1	x	-4.6%	x	-2.5%
CCn1c(SCc2ccccc2F)nc(=O)c2c(C(=O)OC)cc(C3CC3)nc21	x	x	-12.0%	u	-5.7%	x
Cc1ccc2cccnc2c1NC(=S)NC(=O)c1ccccc1	69.7*	26.2*	x	16.6%	x	-8.1%
CCOc1ccccc1/C=N/NC(=O)c1ccc(Cn2cc([N+](=O)[O-])cn2)o1	-6.1	-1.6	x	-0.8%	-13.6%	-7.9%
Cn1c(COc2ccc(F)cc2)nc2ccccc21	68.3*	43.0*	-3.2%	-0.7%[46.1 µM]	0.8%	u
COc1ccccc1OCc1ccc(C(=O)c2ccccc2)cc1	x	23.2*	-15.1%	7.8%[46.1 µM]	-1.6%	u
O=S(=O)(NCC1(N2CCOCC2)CCCCC1)c1ccc(F)c(F)c1F	x	x	u	6.7%	u	-0.2%
CCCCCn1nnnc1-c1nc2cc(C)c(C)cc2[nH]c1=O	x	x	i	x	-11.7%	x
O=[N+]([O-])c1ccc2c(c1)CO[C@@]21O[C@H](CCO)C[C@H](O)[C@H]1O	x	x	-4.0%	x	-6.1%	x
Cc1ccc(Cn2c(=O)n(-c3cccc(C(F)(F)F)c3)c(=O)c3c(C)c(C)sc32)c(C)c1	x	x	-9.4%	-1.0%[46.1 µM]	-10.1%	-1.7%[46.1 µM]
Cn1c(N)c(C(=O)COC(=O)CSc2ccccc2)c(=O)n(C)c1=O	26.8	15.6*	-3.0%	u	-11.6%	4.8%
C=CCN1C=CC(=C/C=C(/C#N)C(=O)OCC)C=C1	46.6	34.1*	i	u	-5.2%	u
CCOC(=O)c1cnn(-c2ccccc2)c1NC(=O)CN1CCCCC1	-2.9	-1.3	i	5.6%[46.1 µM]	8.0%	u
COc1cc(SC)ccc1C(=O)OCC(=O)NC(=O)NC(C)C	-7.3	17.1*	i	4.2%[46.1 µM]	-25.4%	-1.4%[46.1 µM]
Cc1cc2nnc(SCC(=O)Nc3cc(S(=O)(=O)N4CCOCC4)ccc3Cl)n2c2ccccc12	-6.7	-1.0	u	14.1%	u	7.94µM*
Cc1c(C(=O)N2CCOc3ccccc3C2)sc2ncnc(NCCCN3CCOCC3)c12	x	x	-9.1%	x	-5.9%	x
CCCc1ccc2oc(C(=O)N(Cc3ccncc3)CC3CCCO3)c(C)c2c1 (stereo not drawn)	19.6	12.3*	i	6.31µM*	-9.2%	u
O=C(COC(=O)c1ccccc1C(=O)c1ccc(Cl)c([N+](=O)[O-])c1)NC1CC1	9.6	16.9	u	u	10µM*	u
COc1ccc(C2CC(O)(c3ccccc3)Oc3cc(OC)c(OC)c(OC)c32)cc1 (stereo not drawn)	33.2	19.6*!	-22.5%	x	-26.2%	x
Oc1ccc(/C=N/N=C/c2ccc(O)c(O)c2)cc1O	21.0*	22.6*	u	u	-14.7%	u
NC(=S)N/N=C/c1cn(-c2ccccc2)nc1-c1cccnc1	21.7	19.1*	u	x	u	x
COc1cccc(NC(=O)Cn2c(=O)n(CCCC(=O)NCc3ccc4c(c3)OCO4)c(=O)c3ccccc32)c1	x	x	3.5%	u	1.9%	-29.9%[46.1 µM]
SMILES	Shiga inhibitor	Cycloheximide cs	VACV mCherry inh	LASV entry inh	VACV Venus inh	Marburg entry inh
CCCc1ccc(/C=C2\C(=O)c3ccccc3C(O)=C2C(=O)OCC)cc1	-3.4	19.9*	x	x	x	x
CCOC(=O)c1ccccc1NC(=O)c1cc2c(s1)-c1ccccc1SC2	x	x	-5.4%[7.34 µM]	7.2%[46.1 µM]	-4.7%[7.34 µM]	u
C=CCCC(=O)NC1CC(C)(C)Cc2c1cnn2-c1cccc(F)c1 (stereo not drawn)	6.9	3.0	x	x	x	x
COc1ccc(OC)c(C(c2nnnn2CCc2ccccc2)N2CCN(c3ccccc3)CC2)c1 (stereo not drawn)	1.3	-2.3	-25.3%	10µM*	-19.4%	u
Cc1ccc(NC(=O)CCN2C(=O)C3CCCCC3C2=O)cc1[N+](=O)[O-] (stereo not drawn)	x	x	-10.3%	-8.0%	-6.5%	-14.6%[46.1 µM]
CCc1ccc(/C=N/NC(=O)Cc2cccn2C)cc1	51.1*	28.7*	i[7.34 µM]	5.5%	-5.1%[7.34 µM]	7.6%[46.1 µM]
Cc1cc(C)c2nc(N(Cc3cccnc3)C(=O)Cc3ccccc3)sc2c1	x	x	-17.1%	22.9%[46.1 µM]	-5.3%	x
CC(C)(C)C(=O)/C=C(\N)c1ccccn1	13.9	12.0*	x	4.4%	u	u
NS(=O)(=O)c1ccc(Nc2nc(-c3ccc4ccccc4c3)cs2)cc1	-5.3	8.8	x	u	x	-11.1%
O=C(C1CCCCC1)N1CC(=O)N2CCc3ccccc3[C@@H]2C1	x	x	x	x	x	17.6%
Cc1cc(Cl)c2oc(C(=O)NCCN3CCCCC3CO)c(C)c2c1 (stereo not drawn)	26.9	14.8*	-15.3%	-2.3%	-26.0%	-7.8%
Cc1nn(C)c(C)c1NC(=O)c1ccc(Br)o1	-11.7	3.8	-3.6%	20.1%	-14.8%	-6.1%[46.1 µM]
CCOc1cccc(C(=O)Nc2ccc3[nH]ncc3c2)c1	21.8*	35.7*	-17.6%	u	-7.8%	-28.5%
CC(CNC(=O)c1cc(-c2ccccc2)n[nH]1)c1ccccc1 (stereo not drawn)	x	x	-8.6%	21.1%[46.1 µM]	-10.4%	x
CC(C)(C)c1cc(C(=O)NCc2cc(F)cc3c2OCOC3)n(Cc2ccccc2)n1	83.2*	52.9*	-2.8%	u	-3.5%	u
Cc1onc(-c2ccccc2Cl)c1C(=O)O/N=C(\N)c1cccc([N+](=O)[O-])c1	x	x	u	x	-25.3%	x
CCOP(=O)(NC12CC3CC(CC(C3)C1)C2)NC12CC3CC(CC(C3)C1)C2	-2.8	-3.7	-3.6%	u	3.5%	-8.5%[46.1 µM]
COc1cccc(-n2c(=O)c3sc4ccccc4c3n(CC(=O)Nc3cccc(Cl)c3)c2=O)c1	x	x	-5.9%	-4.2%[46.1 µM]	-10.8%	11.7%[46.1 µM]
CC(C)CNC(=O)COC(=O)c1ccc(F)cc1Cl	51.8*	28.4*	6.8%	9.9%	3.3%	9.9%[14.2 µM]
CCC(C(=O)OC)n1cnc2c(nnn2-c2ccc(OC)cc2)c1=O (stereo not drawn)	-0.8	8.4	-9.5%	-0.9%	-3.1%	-8.0%
C[C@@H]1CN(C2CCN(S(=O)(=O)c3ccc4ccccc4c3)CC2)C[C@H](C)O1	x	x	x	x	x	-29.1%
COc1cccc2cc(C(=O)OCC(=O)NCc3ccc4c(c3)OCO4)c(=O)oc12	67.5*	37.9*	33.4%[7.34 µM]	x	0.0%[7.34 µM]	x
COc1ccc(-n2c(-c3ccccc3F)nc3c(cnn3-c3ccc(C)cc3)c2=O)cc1	x	x	-16.9%[7.34 µM]	u	-10.9%[7.34 µM]	u
COc1cccc(C=Nc2ccc3c(c2)OCCO3)c1O	106.8*	74.7*	-14.1%	10.2%	0.7%	-22.7%
CCC(NC(=O)c1cc(COc2ccc(F)cc2Cl)on1)c1ccncc1 (stereo not drawn)	-0.6	6.4*	x	x	x	x
Oc1ccccc1O	x	x	-12.9%	u	-7.0%	2.51µM*!
CC(C)(C)c1ccc(C(=O)NCCCN2CCN(CCCNC(=O)c3ccc(C(C)(C)C)cc3)CC2)cc1	-3.8	-6.2	u	u	11.2µM*	u
COCC(=O)Nc1sc2c(c1C(=O)OC)CCC(C)C2 (stereo not drawn)	36.6	12.4*	i	15.7%	-15.6%	-0.8%
Cn1c2ccccc2c2nnc(SCC(=O)Nc3cccc(O)c3)nc21	23.5	10.6*	x	x	x	x
